Laboratory results from PubChem BioAssay AID485313 (National Center for Advancing Translational Sciences (NCATS), 2010).
In all, about 320,000 compounds went through this assay and about 7,600 (2.4%) were called active. Entries that show only a call come without a potency. About 3% were inconclusive and are not listed. Calls come from the whole dose curve; as a rule, active = well fitted activation curve with a large enough effect; inconclusive = small, poorly fitted or top-dose-only effect; inactive = no such curve, though single readings can be large or run the other way. Only a selection was taken, and actives are over-represented in it overall.

assay: qHTS Assay for NPC1 Promoter Activators; details: Huh7 NPC1 promoter luciferase reporter, 24 h; series mostly up to 9.22 µM; note: nearly all actives have a fitted effect of over 60% in size;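 for activation: reporter is driven by a mutant NPC1 promoter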
Summary of the method: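 Stably transfected Huh7 (NPC1 promoter→luciferase), 1500 cells/well in Opti-MEM + 10% FBS, 2 h settle, then compound 24 h at 37 °C. Luminescence after 10 min with Amplite reagent.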
Potency is the fitted concentration of half-maximal effect.

SMILES | Potency
CC(C)CC(=O)N/C(N)=N/c1nc2ccccc2s1 | 0.501 µM (active)
CC(C)n1ncc2c(C(=O)NCc3ccccc3CN(C)C)cc(C3CC3)nc21 | inactive
O=C(CSc1nnc(-c2ccco2)n1CC1CCCO1)c1ccccc1 (stereo unspecified) | inactive
COc1ccc(CNC(=O)COC(=O)c2c(C)nn(-c3ccccc3)c2C)cc1OC | inactive
Cc1ccc(-c2noc(CSc3nnc(-c4ccncc4)n3-c3ccc(F)cc3)n2)cc1 | inactive
N#CC1(NC(=O)COC(=O)CSc2ccc(F)cc2)CCCCC1 | inactive
COc1ccc(C2Nc3ccccc3C(=O)N2Cc2ccccc2)cc1Cn1nnc2ccccc21 (stereo unspecified) | inactive
CN(C)C(=O)COC(=O)c1cccc(S(=O)(=O)N2CC3(C)CC2CC(C)(C)C3)c1 (stereo unspecified) | inactive
CCOC(=O)N1CCN(C(=O)COC(=O)c2cccc(S(C)(=O)=O)c2)CC1 | inactive
CC(=O)c1cccc(NC(=O)C2COc3ccccc3O2)c1 (stereo unspecified) | inactive
COc1cc(Cl)ccc1OCc1cc(C(=O)N2CC[C@@H]3CCCC[C@H]3C2)no1 | inactive
Cc1cccc(NC(=O)NC(=S)NC(=O)c2ccccc2)c1 | inactive
COc1ccc(NC(=S)N2CCCC(CO)C2)c(OC)c1 (stereo unspecified) | inactive
CC(C)(C)C(=O)CSc1ccc(S(=O)(=O)N2CCCC2)cn1 | inactive
Cc1ccn2cc(C(=O)NC3CCN(Cc4ccccc4)CC3)nc2c1 | inactive
Cc1noc(C)c1S(=O)(=O)Nc1ccc(C(=O)N2CCN(c3ccc(F)cc3)CC2)cc1 | inactive
CCC(=O)Nc1ccc(C(=O)Nc2cc(C)on2)cc1 | inactive
CCOc1ccc(C(=O)NCC(=O)N2CCN(c3ccc(C(F)(F)F)cn3)CC2)cc1 | inactive
Cc1cc(N/C=C\C(=O)c2ccc(Cl)c(Cl)c2)no1 | 2.51 µM (active)
CCCCOC(=O)c1[nH]c(C)c(C(=O)OC)c1C | 2.82 µM (active)
O=C(CCC(=O)c1ccccc1)NCc1cccc(C(F)(F)F)c1 | inactive
CCc1noc(C)c1C(=O)N1CCN(S(=O)(=O)c2cccc(C(F)(F)F)c2)CC1 | inactive

SMILES | Potency
Cc1cc2nc(C)n(CCCNC(=O)Nc3ccccc3)c2cc1C | inactive
C/C(=N\NC(=O)c1cccnc1)c1ccc(-c2ccccc2)cc1 | inactive
CCCCn1c(N)c(N(CCC(C)C)C(=O)COC(=O)c2ccc(CC)cc2)c(=O)[nH]c1=O | inactive
CC(=O)c1ccc(NC(=O)c2cc(-c3cccs3)on2)cc1 | inactive
NC(=O)COC(=O)/C=C/c1ccc2ccccc2n1 | inactive
CC(NC(=O)c1ccc(S(=O)(=O)Nc2ccccc2)cc1)c1ccc(S(N)(=O)=O)cc1 (stereo unspecified) | inactive
O=C(CCNC(=O)c1ccc(Cl)cc1)NC1CCCc2ccccc21 (stereo unspecified) | inactive
O=S(=O)(Nc1cc(Cl)ccc1N1CCOCC1)c1ccccc1Cl | inactive
O=C(CSc1nc2[nH]c(=O)[nH]c(=O)c2s1)Nc1cccc(F)c1 | inactive
OCC[C@H]1C[C@H](O)[C@@H](O)[C@]2(Cc3ccccc3CO2)O1 | inactive
O=C(Nc1cccnc1)c1noc2c1CCCCC2 | 2.51 µM (active)
COc1ccc(OCc2cc(C(=O)N3CCCC3)no2)c2ccccc12 | 3.16 µM (active)
Cc1ccc(C)c(NC(=O)COC(=O)CSc2ccccc2)c1 | inactive
O=C(N/N=C/c1cccc(OCc2ccccc2)c1)c1ccc(Br)o1 | inactive
CSc1ncccc1C(=O)Nc1nc2ccc(F)cc2s1 | 0.126 µM (active)
O=C(Nc1ccccc1)c1ccco1 | inactive
CC(=O)c1ccc(S(=O)(=O)N2CCN(C(=O)/C=C/c3ccc4ccccc4n3)CC2)cc1 | inactive
CC(=O)Nc1cccc(-c2cnc3ccccc3n2)c1 | 2.82 µM (active)
CCCN(CC(=O)Nc1ccccc1C)C(=O)c1ccc2[nH]c3c(c2c1)CC(C)CC3 (stereo unspecified) | inactive
CCNC(=O)N1CCN(S(=O)(=O)c2ccc3c(c2)OCCCO3)CC1 | inactive
O=C(/C=C/c1ccccc1)Nc1nnc(SCC(=O)c2ccc3ccccc3c2)s1 | inactive
O=C(c1cnn2ccccc12)N1CCc2ccccc21 | 3.16 µM (active)

SMILES | Potency
CC(C)C(NC(=O)c1c(F)cccc1F)C(=O)NCc1ccncc1 (stereo unspecified) | inactive
C=CCSc1nnc(NC(=O)c2ccc(NC(C)=O)cc2)s1 | inactive
COc1ccccc1NC(=O)COC(=O)COc1ccccc1F | inactive
COc1ccc(CNC(=O)c2ccc(NS(=O)(=O)c3ccc4[nH]c(=O)[nH]c4c3)cc2)cc1OC | inactive
CC1(C(=O)OCC(=O)Nc2ncc(Cl)cc2Cl)CC1(Cl)Cl (stereo unspecified) | inactive
CSc1nc2ccc(NC(=O)c3c(F)cccc3F)cc2s1 | 2.51 µM (active)
CC1(C)O[C@@H]2[C@H](O1)[C@@H](COS(=O)(=O)O)O[C@H]2n1ccc(=O)[nH]c1=O | inactive
COc1cccc(NC(=O)c2ccc(Cn3cc([N+](=O)[O-])cn3)o2)c1 | inactive
COc1cccc(NC(=O)CN(C)C(=O)/C=C/c2cn(-c3ccccc3)nc2-c2cccs2)c1 | inactive
CCC(=O)N(CCc1ccccc1)Cc1cc2cc(C)ccc2[nH]c1=O | inactive
CC(NC(=O)COC(=O)c1ccc2c(c1)OCO2)c1ccccc1 (stereo unspecified) | inactive
CCc1noc(C)c1C(=O)Nc1nc2ccc(OC)cc2s1 | inactive
Cc1ccnc(NC(=O)CNC(=O)c2ccccc2)c1 | inactive
COc1ccc(N2C(=O)c3ccccc3NC2c2ccc(OC)c(CN3CCOCC3)c2)cc1 (stereo unspecified) | 2.82 µM (active)
CC1(C)CC(=O)C=C(c2ccc(Cl)c(C(F)(F)F)c2)C1 | inactive
CCOc1ccc(N/C=C/C(=O)c2ccccc2)cc1 | 0.316 µM (active)
Cc1cc(C)nc(Nc2ncn[nH]2)n1 | inactive
CC(C(=O)NC1CCCC1)N1CCN(S(=O)(=O)c2ccccc2Cl)CC1 (stereo unspecified) | inactive
Cn1c(=O)c(C(=O)Nc2ncccn2)c(O)c2ccccc21 | 2.82 µM (active)
Cc1cccc(NC(=O)c2ccccc2NC(=O)C(C)(C)C)n1 | inactive
O=C(CCc1nc2sc3c(c2c(=O)[nH]1)CCCC3)NCC(=O)Nc1ccccc1Br | inactive
Cc1ccc(SCCSc2ncccn2)cc1 | 1.26 µM (active)
